The results in this text go back to the supplement of paper PMC6555819.

The first assay relates to THRa:RXRa (NR concentration 90 nM, RXRa partner concentration 90 nM). The experiment in a line: PBM binding z-score (relative to random genomic background probes); higher = stronger binding; sequences stand for … in GC…GCGATTGACAGCGTAGAATGAAGG
The method, boiled down:
(§1)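 Each nuclear receptor dimer, without ligand, was incubated for 1 h on custom Agilent 4×180K protein-binding microarrays. Binding was detected with antibodies against each partner (one per run), and scanned fluorescence was regression-normalized. The binding z-scores are referenced to random human genomic background probes.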
As for CATGCTAGGTCAATGGTCAGCTAAAGCAGCTCGC, the PBM binding z-score was 2.38.
On the same count and under the same terms, to TTACCAAGGTGAAGGTCGTTGACCCCTCTGTAGA belongs 3.6; to TTACCAGGGTGAGCTGAGGTCGTTGATCCAACTC, 4.67; to CCTACTGGGCCCTCAGGTCATTGATATCAACGTT, 3.
The same measure, in the same setting: to ACTAGCAGGCTAAGGGTCACTCAAGATTAGTCCG belongs 2.6; to TCTTTTAGATCAGCAGGTTAAGAAAGCTGGCCAA, 0.357.
The same measure, in the same setting: the same measure for AGAATGAGGTTATTAAGTTCAGGGAATTGCGGTC: 3.11; for CGGCCTAGGTCAGGGCCAGTATAGGAGGAACGTT: 1.8.
Sequence ACTATTAGTTGACTGAGGGCAACCGATACGACGC came in with a PBM binding z-score of 1.91.
In turn, CATTACGGGTCACGAGGTTATAGCACGACGAGCG showed a PBM binding z-score of 3.82.
For the sequence CTACCAAGGTGAACAAGGTCATTGATTACTATTC, the PBM binding z-score turned out to be 4.18.
TCTGCTAGTTCAGTTGGTCAGCTAACGAGCTGCC: the PBM binding z-score is -0.312.
Still for that read-out and setting: the same measure for GCTAGTTGGTCAGTAAAAGGTCACAAACCGGTCG: 3.32; for ATCGAGAGGTCGTGAGGTGAGTATACAGAAAGGC: 3.36.
The sequence CGTCCAAGGTCAAACGTCAGTGAAGAGATGACGG gave a PBM binding z-score of 3.76.
With ATTTCTAGGTAACCAAGTTCAGTGAATGCCGAAC, the PBM binding z-score stood at 1.81.
CGTCAAAGTTCACGGTAACGTAACAGAAAGCAGC came in with a PBM binding z-score of 2.38.
Still for that read-out and setting: the same measure for TTACCAAGGTGAAAGGTCGTAGATGCACGCCTTG: 3.42; for ATATCTAGGTAACCAAGTTCAGTGAATGCCGAAC: 1.58; for ATCTCAAGGTAAAGTTCAGTGAAAGATCGATAGA: 1.78.
On the same count and under the same terms, to CCTACTGGGCCATCAGGGCATTGATATCAACGTT belongs 0.292.
On the same count and under the same terms, the same measure for CCTATGAGTTGACCATAAGGGCAACCGAAGCTCG: 2.49; for TCTGCTAGGTGAGTTGGTCAGCTAACGAGCTGCC: -0.346.
In turn, GGAACGAGGGCAAAGTTGCTAGCATCTGTCGACG had a PBM binding z-score of 0.852.
On the same count and under the same terms, the same measure for ATCGCTAGGTAAGACTCAGTTCAGTGAAGAACGC: 0.249; for ATCTCAAGGTAACAAGTTCAGTGAAAGAGAGGAC: 2.16.
Still for that read-out and setting: to CCTTACGGCTCACTGACAGGTTATAGCATTTGGA belongs 0.0321; to TCTATTGGTTGAAGGGCAACCGACGAGTCCGTTT, 0.279.
Consider TCTATTAGTTGAAGCGCAACCGACGAGTCCGTTT, for which the PBM binding z-score is -0.201.
As for CGCCCAAGGTCATAGGAGGTCAGTGAAGACAGAT, the PBM binding z-score was found to be 5.34.
The same measure, in the same setting: the same measure for ATATCTAGGTTAAGGGTCATTCAGGTTGGTTCGC: 3.82; for CAAACTAGGTCACGAAAGGTCAAAGTAGAATGAC: 5.12.
The same measure, in the same setting: the same measure for ACTATTAGTTGACTTAGGGCAACCGGTACGACGC: 1.47.
On the same count and under the same terms, the same measure for CAAACTAGGTCAAAGTCAAAGTCGGTTTGTGCCA: 2.81; for CCTACTGGGCCATTCAGAGGTCATTTATCATATG: 3.12.
As to TCATATAGGTAAATGCTAGGTTAAAGTCCGATCT, the PBM binding z-score turned out to be 1.35.
The same measure, in the same setting: the same measure for TTACCAAGGTGAGGGTCGTTGATCCCTCTGTAGA: 1.8.
As to CCTAGCAGGCCAGGGTCAATCAAGCATTTCGCTT, the PBM binding z-score is 3.05.
TCTCAAAGTTCAAAGGTAACGTAAGTATCCACAC: the PBM binding z-score was found to be 3.46.
The sequence ATATGTAGGTTATCGGGTCATTTAGTTTGCGCAT showed a PBM binding z-score of 3.3.

For another assay, the system named is THRa homodimer (NR concentration 90 nM). Described as above. In a few lines:
as §1
The sequence CATGCTAGGTCAATGGTCAGCTAAAGCAGCTCGC had a PBM binding z-score of 0.438.
On the same count and under the same terms, the same measure for TTACCAAGGTGAAGGTCGTTGACCCCTCTGTAGA: 1.43.
Same read-out and setting: to TTACCAGGGTGAGCTGAGGTCGTTGATCCAACTC belongs 1.57; to CCTACTGGGCCCTCAGGTCATTGATATCAACGTT, 2.78.
ACTAGCAGGCTAAGGGTCACTCAAGATTAGTCCG: the PBM binding z-score was -0.003.
TCTTTTAGATCAGCAGGTTAAGAAAGCTGGCCAA: the PBM binding z-score was -0.515.
Sequence AGAATGAGGTTATTAAGTTCAGGGAATTGCGGTC yielded a PBM binding z-score of 1.36.
Still for that read-out and setting: to CGGCCTAGGTCAGGGCCAGTATAGGAGGAACGTT belongs 0.0895.
Still for that read-out and setting: the same measure for ACTATTAGTTGACTGAGGGCAACCGATACGACGC: 1.06; for CATTACGGGTCACGAGGTTATAGCACGACGAGCG: 1.56; for CTACCAAGGTGAACAAGGTCATTGATTACTATTC: 3.41.
On to TCTGCTAGTTCAGTTGGTCAGCTAACGAGCTGCC, for which the PBM binding z-score was -0.718.
Sequence GCTAGTTGGTCAGTAAAAGGTCACAAACCGGTCG returned a PBM binding z-score of 1.15.
Sequence ATCGAGAGGTCGTGAGGTGAGTATACAGAAAGGC displayed a PBM binding z-score of 1.63.
For the sequence CGTCCAAGGTCAAACGTCAGTGAAGAGATGACGG, the PBM binding z-score came to 2.1.
For ATTTCTAGGTAACCAAGTTCAGTGAATGCCGAAC, the PBM binding z-score came out at 0.761.
Consider CGTCAAAGTTCACGGTAACGTAACAGAAAGCAGC, for which the PBM binding z-score was -0.36.
In turn, TTACCAAGGTGAAAGGTCGTAGATGCACGCCTTG showed a PBM binding z-score of 0.581.
For the sequence ATATCTAGGTAACCAAGTTCAGTGAATGCCGAAC, the PBM binding z-score was determined as 0.613.
Still for that read-out and setting: to ATCTCAAGGTAAAGTTCAGTGAAAGATCGATAGA belongs 0.667.
With CCTACTGGGCCATCAGGGCATTGATATCAACGTT, the PBM binding z-score is -0.276.
Same read-out and setting: to CCTATGAGTTGACCATAAGGGCAACCGAAGCTCG belongs 1.04; to TCTGCTAGGTGAGTTGGTCAGCTAACGAGCTGCC, -0.955.
Turning to GGAACGAGGGCAAAGTTGCTAGCATCTGTCGACG, the PBM binding z-score was -0.505.
For ATCGCTAGGTAAGACTCAGTTCAGTGAAGAACGC, the PBM binding z-score is -0.192.
As to ATCTCAAGGTAACAAGTTCAGTGAAAGAGAGGAC, the PBM binding z-score is 1.54.
In turn, CCTTACGGCTCACTGACAGGTTATAGCATTTGGA had a PBM binding z-score of 0.195.
On the same count and under the same terms, the same measure for TCTATTGGTTGAAGGGCAACCGACGAGTCCGTTT: 0.101; for TCTATTAGTTGAAGCGCAACCGACGAGTCCGTTT: -0.12; for CGCCCAAGGTCATAGGAGGTCAGTGAAGACAGAT: 3.1.
Same read-out and setting: the same measure for ATATCTAGGTTAAGGGTCATTCAGGTTGGTTCGC: 2.49; for CAAACTAGGTCACGAAAGGTCAAAGTAGAATGAC: 2.65.
The same measure, in the same setting: to ACTATTAGTTGACTTAGGGCAACCGGTACGACGC belongs 0.512; to CAAACTAGGTCAAAGTCAAAGTCGGTTTGTGCCA, 0.817; to CCTACTGGGCCATTCAGAGGTCATTTATCATATG, 1.45.
TCATATAGGTAAATGCTAGGTTAAAGTCCGATCT: the PBM binding z-score came to 0.664.
Take TTACCAAGGTGAGGGTCGTTGATCCCTCTGTAGA: the PBM binding z-score was 0.423.
As to CCTAGCAGGCCAGGGTCAATCAAGCATTTCGCTT, the PBM binding z-score is 0.553.
With TCTCAAAGTTCAAAGGTAACGTAAGTATCCACAC, the PBM binding z-score is 0.566.
ATATGTAGGTTATCGGGTCATTTAGTTTGCGCAT gave a PBM binding z-score of 2.86.
